About 83,000 compounds went through this panel and 20% of them were active in at least one assay; those are over-represented in the sample as a whole.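 Percent growth is the endpoint: 0 to 100 indicates growth inhibition (40 means 60% inhibition), 0 means no net growth, and negative values indicate cell death.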 Unmarked numbers belong to inactive results. Activity calls are given as the source filed them. The calls were made as follows: active = growth percent below 10; inactive = the rest.

Among the test systems are HCT-15 colon; HT29 colon; SNB-75 CNS; SNB-19 CNS; U251 CNS; PC-3 prostate; SK-MEL-5 melanoma; UACC-62 melanoma; LOX IMVI melanoma; SK-MEL-28 melanoma; SK-MEL-2 melanoma; SN12C renal; UO-31 renal; TK-10 renal; ACHN renal; CAKI-1 renal; A498 renal; CCRF-CEM leukemia; MOLT-4 leukemia; EKVX NSCLC.
Experiment in all cases: NCI-60 one-dose screen, 48 h (100 = growth as untreated, 0 = no growth, -100 = all killed)
What all share (details): 10 µM unless noted

Regarding `CNCc1cccc2c1OCCOCCOCCN(C)S(=O)(=O)c1ccc(cc1)-c1cnc(N)c(n1)C(=O)N2`, the growth is 11.4% in the assay with HCT-15 colon; 13.2% in the assay with HT29 colon; 33.2% in the assay on SNB-75 CNS; 93.3% in the assay on SNB-19 CNS; 12.8% in the assay with U251 CNS; 54.1% in the assay on PC-3 prostate. Further, the growth in the assay with SK-MEL-5 melanoma is 82.5%; in the assay with UACC-62 melanoma, 29.4%; in the assay with LOX IMVI melanoma, -16% (active); in the assay on SK-MEL-28 melanoma, 68%; in the assay with SK-MEL-2 melanoma it was 56.7%; in the assay on SN12C renal, 37%. Also, the growth was 36.5% in the assay on UO-31 renal; 53.3% in the assay with TK-10 renal; 22.1% in the assay with ACHN renal; 44.6% with CAKI-1 renal; 36.7% in the assay with A498 renal; -23.6% (active) in the assay on CCRF-CEM leukemia. Moreover, the growth in the assay on MOLT-4 leukemia is 0.352% (active).
On to `COc1cc(C(=O)/C=C/c2c(C)n([O-])c3ccc(C)cc3[n+]2=O)cc(OC)c1OC`, for which the growth was 25.9% in the assay on HCT-15 colon; 25.3% in the assay with HT29 colon; 73.2% with SNB-75 CNS; 108% in the assay on SNB-19 CNS; 55.4% in the assay with U251 CNS; 64.8% in the assay on PC-3 prostate. The growth in the assay on SK-MEL-5 melanoma was 89%; in the assay with UACC-62 melanoma it was 54%; with LOX IMVI melanoma it was 33%; in the assay on SK-MEL-28 melanoma, 72.1%; in the assay with SK-MEL-2 melanoma, 84.3%; in the assay on EKVX NSCLC it was 50.8%. Further, the growth in the assay with SN12C renal was 60%; in the assay with UO-31 renal, -27.3% (active); in the assay on TK-10 renal it was 26.6%; in the assay with ACHN renal, -40.9% (active); in the assay on CAKI-1 renal it was 6.71% (active); with A498 renal, 95.3%. In addition, the growth in the assay on MOLT-4 leukemia is -30.2% (active).
With `O=C1c2cccnc2C(=O)c2c1c(C(=O)OCCN1CCCCC1)c1ccccn21`, the growth is -48.4% (active) in the assay on HCT-15 colon; -9.8% (active) in the assay on HT29 colon; -63.7% (active) with SNB-75 CNS; -31.8% (active) in the assay with SNB-19 CNS; -29.9% (active) with U251 CNS; 9.27% (active) with PC-3 prostate. In addition, the growth is -97% (active) with SK-MEL-5 melanoma; -41.2% (active) in the assay on UACC-62 melanoma; -58.6% (active) with LOX IMVI melanoma; -37.9% (active) in the assay with SK-MEL-28 melanoma; -45.4% (active) with SK-MEL-2 melanoma; 4.44% (active) in the assay with EKVX NSCLC. The growth with SN12C renal was -68.8% (active); in the assay with UO-31 renal, -12.7% (active); in the assay on TK-10 renal it was -14.3% (active); in the assay on ACHN renal, -66% (active); in the assay with CAKI-1 renal, 2.16% (active); with A498 renal, 47.3%. The growth is -8.77% (active) in the assay with CCRF-CEM leukemia and -19.1% (active) in the assay with MOLT-4 leukemia.
Regarding `CC/C=C\C[C@H](O)C/C=C1/C(=O)C=C[C@@H]1C/C=C\CCCC(N)=O`, the growth is -36.8% (active) in the assay on HCT-15 colon; -1.88% (active) with HT29 colon; 69.3% with SNB-75 CNS; 26.9% in the assay with SNB-19 CNS; 0.507% (active) in the assay on U251 CNS; 19.6% with PC-3 prostate. Also, the growth in the assay with SK-MEL-5 melanoma was -94.8% (active); in the assay with UACC-62 melanoma, -45.8% (active); with LOX IMVI melanoma, -56.2% (active); in the assay with SK-MEL-28 melanoma it was -14.5% (active); in the assay with SK-MEL-2 melanoma it was 13.9%; in the assay on EKVX NSCLC, 23.6%. The growth with SN12C renal is -4.37% (active); in the assay with TK-10 renal it was -13% (active); in the assay on ACHN renal, -82.2% (active); in the assay on CAKI-1 renal, 11.3%; in the assay with A498 renal it was 54.6%; with CCRF-CEM leukemia, -4.33% (active). In the assay with MOLT-4 leukemia, the growth was -13% (active).
As to `CCOC(=O)CC(=O)c1c(C)cc(C)cc1C`, the growth was 98.2% in the assay with HCT-15 colon; 87.7% in the assay with HT29 colon; 112% in the assay with SNB-75 CNS; 96.2% in the assay with SNB-19 CNS; 105% with U251 CNS; 103% with PC-3 prostate. For the same molecule, the growth in the assay on SK-MEL-5 melanoma is 100%; in the assay with UACC-62 melanoma it was 96.9%; with LOX IMVI melanoma, 98.5%; with SK-MEL-28 melanoma, 118%; in the assay with SK-MEL-2 melanoma it was 93.4%; with EKVX NSCLC, 105%. In addition, the growth is 94.1% in the assay with SN12C renal; 116% with TK-10 renal; 83.7% with ACHN renal; 97% in the assay with CAKI-1 renal; 96.8% in the assay on A498 renal; 90.9% with CCRF-CEM leukemia. Besides, the growth with MOLT-4 leukemia is 78.7%.
Turning to `CCOC(=O)/C=C/c1ccc(C(=O)OCC)[nH]1`, the growth is 24.3% with HCT-15 colon; 15% in the assay on HT29 colon; 70.1% with SNB-75 CNS; 87.7% in the assay on SNB-19 CNS; 39.9% with U251 CNS; 83.5% in the assay on PC-3 prostate. Also, the growth with SK-MEL-5 melanoma is 8.89% (active); in the assay on UACC-62 melanoma, 51%; in the assay with LOX IMVI melanoma it was 52.7%; with SK-MEL-28 melanoma, 83.8%; in the assay on SK-MEL-2 melanoma it was 47%; in the assay with SN12C renal it was 80.7%. In addition, the growth with UO-31 renal is 72.1%; in the assay with TK-10 renal, 62.6%; with ACHN renal it was 64.9%; in the assay on CAKI-1 renal, 35.5%; with A498 renal, 49.8%; in the assay with CCRF-CEM leukemia, 82.8%. The growth with MOLT-4 leukemia was 75.8%.
Regarding `COc1ccc(CN2C(=O)/C(=C\c3cc(OC)c(OC)c(OC)c3)c3cc(OC)ccc32)cc1`, the growth in the assay on HCT-15 colon is -36.6% (active); in the assay on HT29 colon it was -25.3% (active); with SNB-75 CNS, 28.3%; in the assay on SNB-19 CNS, 59.8%; in the assay on U251 CNS, -48% (active); in the assay with PC-3 prostate, 28.9%. Also, the growth with SK-MEL-5 melanoma is 1.57% (active); in the assay with UACC-62 melanoma, -10.4% (active); in the assay on LOX IMVI melanoma, -71.8% (active); in the assay with SK-MEL-28 melanoma, -31.8% (active); in the assay on SK-MEL-2 melanoma, -13.4% (active); in the assay on EKVX NSCLC, 13.5%. The growth in the assay with SN12C renal was 18%; in the assay with UO-31 renal, 6.01% (active); in the assay with TK-10 renal, 11.2%; in the assay on ACHN renal it was -60.5% (active); with CAKI-1 renal it was -2.31% (active); in the assay with A498 renal, 38.6%. The growth in the assay with MOLT-4 leukemia is -24.7% (active).
Turning to `COc1cc(-c2c3c(nc4c2c(C)nn4-c2ccccc2)-c2ccccc2C(=O)C3=O)cc(OC)c1OC`, the growth with HCT-15 colon was 85.6%; with HT29 colon, 44.7%; in the assay on SNB-75 CNS, 138%; with SNB-19 CNS it was 101%; in the assay with U251 CNS, 86.7%; with PC-3 prostate it was 53.1%. Further, the growth is 70.5% with SK-MEL-5 melanoma; 86.7% in the assay with UACC-62 melanoma; 35.7% with LOX IMVI melanoma; 95% with SK-MEL-28 melanoma; 72.3% in the assay on SK-MEL-2 melanoma; 98.3% in the assay with EKVX NSCLC. Besides, the growth with SN12C renal was 90.5%; in the assay with UO-31 renal, 73.1%; in the assay on ACHN renal, 82.3%; with CAKI-1 renal, 74.4%; in the assay on A498 renal, 83.7%; in the assay with CCRF-CEM leukemia it was 54.4%. The growth in the assay with MOLT-4 leukemia is 52.5%.

The record behind these values is PubChem BioAssay (NCI).
